In PubChem BioAssay AID1159580 (chemical genetic matrix, 2015):
Values joined by “and” are separate entries in the source; they are usually repeats but may differ in a detail not shown here. Equal values may be shown once. Out of some 5,500 compounds screened, about 2,000 (36%) were called active. Not shown: some 18% with an inconclusive outcome. No stated cut-off is given here; in the data, active means normalized growth mostly below about 0.91 (no sharp cut-off); inconclusive means no clear call, values can overlap the other calls; inactive means mostly above about 0.92. The list shows a part of the results.

Assay: chemical genetic growth profiling, strain panel (AID 1159580);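 further: tested at 20 µM; growth read once vehicle control cultures reached saturation at 30 °C; 1 = growth at the plate median or of vehicle wells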
Conditions: S. cerevisiae deletion strains, growth OD

Measured: normalized growth

CC(=O)S[C@@H]1CC2=CC(=O)CC[C@]2(C)[C@H]2CC[C@@]3(C)[C@@H](CC[C@@]34CCC(=O)O4)C12 (some centres undefined)
inactive: locus YAL013W, strain DEP1, stronger effect = lower value 1 | locus YAL021C, strain ccr4, stronger effect = lower value 1.01 | locus YAL026C, strain drs2, stronger effect = lower value 1.01 | locus YAL030W, strain snc1, stronger effect = lower value 1.01 | locus YBL061C, strain skt5, stronger effect = lower value 1.02 | locus YBR009C, strain hhf1, stronger effect = lower value 0.98 | locus YBR021W, strain FUR4, stronger effect = lower value 0.992 | locus YBR023C, strain chs3, stronger effect = lower value 1.01 | locus YBR171W, strain sec66, stronger effect = lower value 1.03 | locus YBR229C, strain ROT2, stronger effect = lower value 0.997 | locus YBR231C, strain swc5, stronger effect = lower value 1.04 | locus YBR279W, strain paf1, stronger effect = lower value 1.01 | locus YCL011C, strain gbp2, stronger effect = lower value 0.984 | locus YCL016C, strain dcc1, stronger effect = lower value 0.993 | locus YCL029C, strain bik1, stronger effect = lower value 1.03 | locus YCL061C, strain MRC1, stronger effect = lower value 1.04 | locus YCL069W, strain vba3, stronger effect = lower value 1.01 | locus YCR088W, strain abp1, stronger effect = lower value 1.01 | locus YDL005C, strain med2, stronger effect = lower value 1.01 | locus YDL035C, strain GPR1, stronger effect = lower value 1.01 | locus YDL040C, strain nat1, stronger effect = lower value 1.01 | locus YDL074C, strain BRE1, stronger effect = lower value 1.01 | locus YDL101C, strain DUN1, stronger effect = lower value 1.01 | locus YDL134C, strain PPH21, stronger effect = lower value 1.01 | locus YDL185W, strain tfp1, stronger effect = lower value 1.01 | locus YDL192W, strain arf1, stronger effect = lower value 1.03 | locus YDR001C, strain nth1, stronger effect = lower value 1 | locus YDR069C, strain doa4, stronger effect = lower value 1.03 | locus YDR101C, strain arx1, stronger effect = lower value 1.03 | locus YDR137W, strain rgp1, stronger effect = lower value 1 | locus YDR150W, strain NUM1, stronger effect = lower value 1 | locus YDR159W, strain sac3, stronger effect = lower value 0.972 | locus YDR162C, strain NBP2, stronger effect = lower value 1 | locus YDR195W, strain ref2 1.05 | locus YDR297W, strain sur2, stronger effect = lower value 1.02 | locus YDR318W, strain mcm21, stronger effect = lower value 1.02 | locus YDR334W, strain swr1, stronger effect = lower value 1 | locus YDR335W, strain msn5, stronger effect = lower value 1.02 | locus YDR388W, stronger effect = lower value 1.03 | locus YDR392W, strain spt3, stronger effect = lower value 0.951 | locus YDR502C, strain sam2, stronger effect = lower value 1.02 | locus YEL003W, strain gim4, stronger effect = lower value 1.01 | locus YEL037C, strain rad23, stronger effect = lower value 1.01 | locus YEL061C, strain CIN8 (second series), stronger effect = lower value 1.01 | locus YEL061C, strain CIN8, stronger effect = lower value 0.963 | locus YER015W, strain faa2, stronger effect = lower value 1.02 | locus YER016W, strain bim1, stronger effect = lower value 1 | locus YER110C, stronger effect = lower value 1.03 | locus YER111C, strain swi4, stronger effect = lower value 1.01 | locus YER155C, strain BEM2 (second series), stronger effect = lower value 1.07 | locus YER155C, strain BEM2, stronger effect = lower value 1.01 | locus YER167W, strain BCK2, stronger effect = lower value 1.01 | locus YFR010W, strain ubp6, stronger effect = lower value 1.02 | locus YGL078C, strain dbp3, stronger effect = lower value 1.03 | locus YGL086W, strain mad1, stronger effect = lower value 0.998 | locus YGL167C, strain pmr1, stronger effect = lower value 1.03 | locus YGL173C, strain kem1, stronger effect = lower value 1.02 | locus YGL227W, strain vid30, stronger effect = lower value 0.997 | locus YGL240W, strain doc1, stronger effect = lower value 1.05 | locus YGL248W, strain PDE1, stronger effect = lower value 1.01 | locus YGL253W, strain hxk2, stronger effect = lower value 0.97 | locus YGR078C, strain PAC10, stronger effect = lower value 0.984 | locus YGR135W, strain pre9, stronger effect = lower value 1.02 | locus YGR252W, strain gcn5, stronger effect = lower value 1 | locus YHR013C, strain ard1, stronger effect = lower value 1.01 | locus YHR027C, strain rpn1, stronger effect = lower value 1.01 | locus YHR030C, strain SLT2, stronger effect = lower value 0.996 and 1.06 | locus YHR079C, strain IRE1 (second series), stronger effect = lower value 1.03 | locus YHR079C, strain IRE1, stronger effect = lower value 1.08 | locus YHR094C, strain hxt1, stronger effect = lower value 1.03 | locus YHR129C, strain ARP1, stronger effect = lower value 1 | locus YHR142W, strain chs7, stronger effect = lower value 1 | locus YHR200W, strain rpn10, stronger effect = lower value 1.02 | locus YIL066C, strain RNR3, stronger effect = lower value 1 | locus YIL073C, strain SPO22, stronger effect = lower value 1.05 | locus YIL125W, strain kgd1, stronger effect = lower value 1.02 | locus YIR030C, strain dcg1, stronger effect = lower value 1.02 | locus YJL092W, strain hpr5, stronger effect = lower value 1.01 | locus YJL095W, strain BCK1 (second series), stronger effect = lower value 0.996 | locus YJL095W, strain BCK1, stronger effect = lower value 1 and 1.02 | locus YJL115W, strain asf1, stronger effect = lower value 1.02 | locus YJL129C, strain trk1, stronger effect = lower value 1.02 | locus YJL134W, strain LCB3, stronger effect = lower value 1 | locus YJL154C, strain vps35, stronger effect = lower value 1.02 | locus YJL164C, strain tpk1, stronger effect = lower value 0.983 | locus YJL166W, strain qcr8, stronger effect = lower value 1.04 | locus YJL168C, strain set2, stronger effect = lower value 1.02 | locus YJL187C, strain SWE1 (second series), stronger effect = lower value 1 | locus YJL187C, strain SWE1, stronger effect = lower value 1.02
